NS1 inh – qHTS Assay for Inhibitors of Influenza NS1 Protein Function. Potency, µM (highest dose often 46.1 µM), for the others: at the top dose activity, positive = more growth. 270,000 tested, 0.4% active; calls by dose curve; also: potency is read from the fitted curve at half-maximal effect; actives are rising curves; nearly all actives have a fitted effect of over 50% in size
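A cell-based growth assay was used: compounds that relieve NS1-induced slow growth of budding yeast raise OD600. Assay medium was yeast nitrogen base with ammonium sulphate and -URA supplement, pH 6.0, with 2% galactose.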
Pf growth 96h – Primary qHTS for delayed death inhibitors of the malarial parasite plastid, 96 hour incubation. P. falciparum luciferase reporter growth, 96 h. Potency, µM (highest dose often 28.7 µM), for the others: at the highest dose activity change, negative = inhibition, hits mostly inhibitors. 320,000 tested, 6.9% active. AID 504834, 2011; also: potency is read from the fitted curve at half-maximal effect; % is scaled to controls: 0 for no effect and ±100 for the full control effect
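Two-generation exposure (96 h) targets delayed-death phenotype. Reporter parasites carrying integrated firefly luciferase, in red cells at 2% hematocrit and 0.05% parasitemia final, kept at 37 C, 5% CO2; luminescence loss indicates inhibition.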
Pf growth 48h – Primary qHTS for delayed death inhibitors of the malarial parasite plastid, 48 hour incubation; P. falciparum luciferase growth in erythrocytes, 48 h; Potency, µM (top dose mostly 28.7 µM), inactives show at the top dose activity change, negative = inhibition, usual class: inhibitors; 310,000 tested, 5.9% active; AID 504832, 2011; also: potency is read from the fitted curve at half-maximal effect; % is scaled to controls: 0 for no effect and ±100 for the full control effect
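Luciferase-expressing parasites in RBCs, 2% Hct / 0.1% parasitemia final; RPMI 1640 + 0.5% Albumax; 37 C, 5% CO2, one generation; luminescence read-out, lower signal = inhibition.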
CHX counter – Cycloheximide Counterscreen for Small Molecule Inhibitors of Shiga Toxin; cell reporter, cycloheximide protein synthesis inhibition counterscreen; max response, %; 300,000 tested, 12% active; in the data active = max response mostly above about 13%, no sharp cut-off; inactive = mostly below about 14%; also: read at 38.3 µM for the half of the compounds with a filed dose; 0% is about no effect
Shiga inhibitor – A qHTS for Small Molecule Inhibitors of Shiga Toxin | Vero cells, Shiga toxin protein synthesis inhibition reporter | inhibition, % at 38.7 µM | 290,000 tested, 9.2% active | AID 2315, 2010; in the data active = inhibition mostly above about 28%, no sharp cut-off; inactive = mostly below about 43%; also: 0% is about no effect
SARS PLP yeast – qHTS of Yeast-based Assay for SARS-CoV PLP; Potency, µM (doses to about 32.9 µM), for the others: at the top dose activity, positive = growth rescue, usual class: activators; AID 485353, 2010; 330,000 tested, 0.19% active; S. cerevisiae expressing SARS-CoV PLpro, growth rescue; calls by dose curve; also: potency is read from the fitted curve at half-maximal effect; 0% is about no effect; nearly all actives have a fitted effect of over 55% in size
Starred values were filed as active, the others as inactive; ? = inconclusive; / = not tested or not shown; + = active, no number; [ ] = another dose, or the depositor's remark. Shown are actives, neighbours in structure and some others; about 21% of the full set was active somewhere. Unless noted, calls follow the shape of the dose curve; as a rule, active = well fitted inhibition curve with a large enough effect; inconclusive = small, poorly fitted or top-dose-only effect, or another doubt; inactive = no such curve, though single readings can be large or run the other way.

SMILES	NS1 inh	Pf growth 96h	Pf growth 48h	CHX counter	Shiga inhibitor	SARS PLP yeast
CC(NC(=S)NC1CCCCC1)C(c1cccs1)N1CCOCC1 (centres undefined)	-9%	8.3µM*	?	-3	-3	-2%
COc1ccc(-c2cc(C(F)(F)F)nc(N3CCN(C)CC3)n2)cc1	7%	36%	13µM*	-4	-21	5%
O=C(CSc1ccccn1)Nc1ccc(Cl)cn1	0%	-1%	-30%	23*	44	-1%
CCOCC(=O)Nc1cc(-c2cn3cccnc3n2)ccc1C	-8%	24%	24%	6	-6	3%
COCCCNC(=O)C1CCC(CNS(=O)(=O)c2ccc3c(c2)CC(C)N3C(=O)C2CC2)CC1 (centres undefined)	-18%	13µM*	-4%	-2	-6	0%
COc1ccccc1N(CC(=O)NCCSCc1ccco1)S(=O)(=O)c1ccccc1	-1%	0%	?	-4	-1	0%
Cc1ccc(-n2c(C)cc(C(=O)COC(=O)c3ccc[nH]c3=O)c2C)cc1C	-39%	?	-26%	27*	67*	-75%
COc1cc(NC(=O)Cc2ccccc2)cc(OC)c1	2%	14%	/	0	-8	2%
Nc1ccc(S(N)(=O)=O)cc1	/	?	-11%	/	/	/
Cc1ccc(-c2cc(C(=O)NCc3ccc4c(c3)OCO4)[nH]n2)c(O)c1C	?	12µM*	0%	12	8	7%
Cc1ccc(NC(=O)CCC(=O)NNC(=O)NC2CCCCC2)c(C)c1	5%	-19%	13%	5	-7	-1%
Cc1cccc(NC(=O)Cn2nnc(-c3cccs3)n2)c1C	-43%	?	19%	-2	13	6%
Cc1ccc(-c2ccccc2)n1-c1cccc(C(=O)O)c1	7%	31%	62%	66*	163*	-4%
COc1ccc(C(=O)NNC(=S)NC(=O)c2ccc(OC)cc2)cc1	-72%	9.3µM*	-9%	5	/	-9%
COc1cccc(CCC(=O)N2CCC(n3nccc3NC(=O)CC(C)C)CC2)c1	11%	22%	-12%	16	14	14%
COc1ccc(NC(=O)/C=C/c2ccc(Br)o2)cn1	/	9%	63%	20*	86*	0%
CCCc1cc(=O)oc2cc(C)cc(OC(C)C(=O)NCc3cccnc3)c12 (centres undefined)	2%	4.7µM*	8.3µM*	-6	-8	-15%
COC(=O)c1c(NC(=O)CSc2nnc3ccccn23)sc2c1CCC2	-7%	0%	-9%	-1	-6	-10%
COc1ccc(C(=O)Nc2ncccc2C)cc1S(=O)(=O)N1CCCc2ccccc21	/	23%	-14%	/	/	-1%
O=C(Nc1cccc(Cl)c1)Nc1ccccc1-n1ccnc1	6%	12µM*	?	1	-3	4%
CC(C)(C)Nc1nc(Cl)nc(NC(C)(C)C)n1	0%	15µM*	0%	5	12	19%
N#Cc1ccsc1NC(=O)C1CCCN1S(=O)(=O)c1cccs1 (centres undefined)	/	-16%	?	/	/	-2%
Cc1cc(C)nc(SCc2nnc(SCC(=O)N3CCCc4ccccc43)o2)n1	-14%	1.5µM*	-21%	0	23	6%
COc1ccc(-c2cnn(-c3ccccc3)c2N)cc1OC	-1%	3%	-3%	12	36	-12%
OC(CNCCc1ccc(C(F)(F)F)cc1)COc1cccc2ccccc12 (centres undefined)	-49%	6.6µM*	7.4µM*	-5	-14	-28%
SMILES	NS1 inh	Pf growth 96h	Pf growth 48h	CHX counter	Shiga inhibitor	SARS PLP yeast
CC(=O)Nc1ccc(Nc2cc(C)nc3c(-c4ccc(Cl)cc4)c(C)nn23)cc1	8%	0%	?	-2	-7	-64%
CC1=NN(c2ccccc2)C(=O)/C1=C\c1cc(C)n(C)c1C	-4%	9.3µM*	?	29*	49*	4%
COc1cc2cnc(-c3ccccc3)c(-c3ccc([N+](=O)[O-])cc3)c2cc1OC	/	?	7%	/	/	1%
Cc1cc(C)cc(NC(=O)C2CCN(C(=O)c3cccs3)CC2)c1	-19%	1%	-4%	3	-6	2%
COc1cc(Nc2cc(C)nc3ncnn23)cc(OC)c1OC	3%	?	9.3µM*	-5	20	-4%
Clc1ccc(CCC(Cn2ccnc2)Sc2c(Cl)cccc2Cl)cc1 (centres undefined)	/	0.93µM*	1.5µM*	/	/	/
